A selection: hits, their analogues and other compounds. The true share with any hit is near 7.4%.
PD-1 reverse act = activators reversing PD-1 mediated T-cell inhibition | primary human CD4 T cells, PD-L1 beads, CellTiter-Glo 96 h | activation, % (no concentration beside the values) | 29,000 tested, under 10 active | AID 2316; call rule not given here;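 further: 0% = median vehicle wells and 100% = positive control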
YB-1 expr inh = YB-1 expression inhibition; delta delta Cp (YB-1 minus CDIP) (concentration not given with the values); AID 434959; hit rate 0.37% among 30,000; U2OS, qRT-PCR YB-1 vs CDIP delta delta Cp, 16 h; hits give high values; zero = DMSO, each unit about twofold;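 active means delta delta Cp rounded down to an integer at or above 3, about 3 SD of DMSO wells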;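 further: higher means less YB-1 transcript or more CDIP transcript relative to DMSO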
Hedgehog inh = Sonic Hedgehog pathway inhibition; inhibition, % (concentration not given with the values); Shh-LIGHT2 Gli-luciferase reporter, 30 h; hit rate 2.1% among 22,000; AID 2313;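 active means mean inhibition across valid replicates above about 65%, limit read from the data; inconclusive means mean under the limit, yet half or more replicates past it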;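 further: pathway switched on by Shh-conditioned medium diluted 1 in 25 in low serum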
MITF inh = blocks MITF activity | inhibition, % (test concentration not listed) | hit rate 0.28% among 37,000 | AID 2240 | TRPM1 promoter luciferase, luminescence, 24 h; in the data active means inhibition above about 85%; inconclusive means no clear call, values can overlap the other calls; inactive means below about 68%;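 further: human melanocyte line stably carrying TRPM1 promoter luciferase reporter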
NOMO-1 viab = STK33 inhibitor candidate reducing NOMO-1 cell viability; hit rate 7.5% among 37,000; inhibition, % (concentration not given with the values); NOMO-1 AML viability, CellTiter-Glo luminescence, 72 h; in the data active means inhibition above about 80%; inconclusive means no clear call, values can overlap the other calls
Numbers without * were called inactive; ? = inconclusive; · = not tested or not shown.

SMILES | PD-1 reverse act | YB-1 expr inh | Hedgehog inh | MITF inh | NOMO-1 viab
Cc1ccc(C)n1-c1ccc(C(=O)OCC(=O)c2ccc(Cl)cc2)cc1 | -0.9 | -0.0578 | 46.0 | -12.5 | 121.4*
C[C@@H]1CN([C@H](C)CO)C(=O)Cc2cc(NC(=O)Nc3ccc(C(F)(F)F)cc3)ccc2O[C@@H]1CN(C)C(=O)Nc1ccc2c(c1)OCO2 | -2.2 | 0.317 | 35.9 | 6.1 | 113.2*
C[C@@H]1CN([C@H](C)CO)C(=O)c2cccc(NC(=O)Nc3ccc(F)cc3)c2O[C@@H]1CN(C)S(=O)(=O)c1ccccc1 | -2.0 | 0.259 | -4.7 | -10.8 | 31.1
CC(C)NC(=O)N(C)C[C@@H]1Oc2ccc(NC(=O)Nc3ccc(F)cc3)cc2C(=O)N([C@@H](C)CO)C[C@@H]1C | 0.6 | -0.0975 | -8.6 | 3.3 | 13.5
COc1ccc(N(C(C)C(=O)Nc2ccc(Cl)cc2)S(C)(=O)=O)cc1 (centres undefined) | 1.9 | · | · | -6.9 | 23.8
CC(C)NC(=O)Nc1ccc2c(c1)C(=O)N([C@H](C)CO)C[C@@H](C)[C@@H](CN(C)S(=O)(=O)c1cccs1)O2 | 2.1 | -0.0964 | · | -13.5 | 16.4
COc1ccc(NC(=O)N(C)C[C@H]2Oc3c(NC(=O)c4ccc(-c5nccs5)cc4)cccc3C(=O)N([C@H](C)CO)C[C@H]2C)cc1 | -1.0 | -0.623 | 12.4 | 6.2 | 1.1
C[C@H](CO)N1C[C@H](C)[C@@H](CN(C)Cc2ccc(-c3ccccc3)cc2)Oc2c(NC(=O)C3CCCCC3)cccc2C1=O | · | -0.0113 | 23.7 | 21.9 | 51.6
C[C@@H]1CN([C@H](C)CO)C(=O)Cc2cc(NC(=O)Nc3ccc(F)cc3)ccc2O[C@H]1CN(C)Cc1ccc(Oc2ccccc2)cc1 | -1.8 | 0.0779 | -2.6 | 5.5 | 123.3*
C[C@@H]1CN([C@@H](C)CO)C(=O)c2cc(NC(=O)Nc3ccccc3)ccc2O[C@H]1CN(C)Cc1ccc(C(F)(F)F)cc1 | 0.8 | 2.37 | · | 17.8 | 79.1
CNC[C@H]1Oc2c(NC(=O)Nc3ccccc3)cccc2C(=O)N([C@@H](C)CO)C[C@@H]1C | 2.0 | 0.109 | 46.2 | -7.6 | 22.9
COC(=O)COc1cccc(NC(=O)c2cc(OC)cc(OC)c2)c1 | -0.2 | · | · | -8.0 | 108.6*
CCC(C)CC(C)/C=C\C1OC2=C(C(=O)OC2(C)O)C(O)C1O (centres undefined) | -8.3 | 0.936 | ? | ? | 108.1*
C[C@@H]1CN([C@@H](C)CO)C(=O)Cc2cc(NC(=O)c3ccncc3)ccc2O[C@@H]1CN(C)Cc1ccc(C(=O)Nc2ccccc2N)cc1 | 0.7 | -0.651 | · | -0.1 | 64.7
COc1cc2c(cc1OC)CN(C(=O)Cn1c(C)cc(C)c(C#N)c1=S)CC2 | -0.2 | -0.000721 | -9.7 | -2.6 | -20.6
Cc1ccc(S(=O)(=O)Nc2ccc3c(c2)C(=O)N([C@@H](C)CO)C[C@@H](C)[C@@H](CN(C)Cc2ccc(Oc4ccccc4)cc2)O3)cc1 | · | 0.053 | · | 37.0 | 113.3*
Cc1noc(C)c1NC(=O)Nc1ccc2c(c1)C(=O)N([C@@H](C)CO)C[C@H](C)[C@@H](CN(C)Cc1ccc(C(F)(F)F)cc1)O2 | -0.6 | -0.414 | · | -5.0 | 9.5
C[C@H]1CN([C@@H](C)CO)C(=O)Cc2cc(NC(=O)Nc3ccc(C(F)(F)F)cc3)ccc2O[C@H]1CN(C)C(=O)Nc1ccc2c(c1)OCO2 | -1.8 | 0.403 | -23.3 | -13.3 | 2.0
C=C1C(=O)O[C@@H]2C3O[C@]3(C)CC/C=C(/C)CC[C@@H]12 (some centres undefined) | · | -0.0157 | 67.5* | 68.4 | 107.5*
Cc1cc(Br)ccc1NCc1ccc2c(c1)OCO2 | 0.3 | -0.997 | -35.2 | -68.0 | 42.5
C=C1C(=O)O[C@@H]2[C@H]3O[C@]3(C)CCC=C(C)CC[C@@H]12 | -58.7 | -0.063 | 82.1* | 93.1* | 141.0*
C[C@@H]1CN([C@@H](C)CO)C(=O)c2cccc(NC(=O)C3CC3)c2O[C@@H]1CN(C)CC1CC1 | 0.3 | 0.0111 | 4.4 | -2.8 | 9.2
C[C@@H]1CN([C@H](C)CO)C(=O)Cc2cc(NC(=O)Nc3ccc(C(F)(F)F)cc3)ccc2O[C@H]1CN(C)S(=O)(=O)c1ccc(Cl)cc1 | -5.3 | 1.64 | 59.6 | 67.7 | 117.0*
C[C@H](CO)N1C[C@H](C)[C@H](CN(C)Cc2ccc(-c3ccccc3)cc2)Oc2ccc(NC(=O)NC3CCCCC3)cc2CC1=O | -3.3 | 0.299 | -14.5 | 11.6 | 87.0*
C[C@@H]1CN([C@H](C)CO)C(=O)c2cc(N(C)C)ccc2O[C@H]1CN(C)Cc1ccc(Cl)c(Cl)c1 | -2.9 | 0.0642 | -46.8 | 9.5 | 96.7*
SMILES | PD-1 reverse act | YB-1 expr inh | Hedgehog inh | MITF inh | NOMO-1 viab
C[C@H]1CN([C@@H](C)CO)C(=O)c2cccc(NC(=O)c3ccc(-c4nccs4)cc3)c2O[C@@H]1CN(C)Cc1ccc(C(=O)O)cc1 | 0.8 | 0.251 | 9.4 | -2.5 | 8.2
C[C@H](CO)N1C[C@H](C)[C@H](CN(C)S(=O)(=O)c2cccs2)Oc2ccc(NC(=O)Nc3ccc(F)cc3)cc2C1=O | -1.4 | -0.0969 | -16.9 | -69.3 | 21.3
C[C@H]1CN([C@@H](C)CO)C(=O)Cc2cc(NC(=O)Nc3ccccc3)ccc2O[C@H]1CN(C)Cc1ccc(C(F)(F)F)cc1 | · | -0.201 | -41.6 | 29.5 | 127.2*
C[C@H](CO)N1C[C@H](C)[C@@H](CN(C)Cc2ccc(C(F)(F)F)cc2)Oc2ccc(NC(=O)Nc3ccc(C(F)(F)F)cc3)cc2C1=O | · | 0.225 | -53.2 | 10.7 | 129.7*
C[C@@H]1CN([C@H](C)CO)C(=O)c2cc(NC(=O)Nc3ccc(C(F)(F)F)cc3)ccc2O[C@@H]1CN(C)Cc1ccc(C(F)(F)F)cc1 | -5.7 | -0.00831 | · | 36.5 | 114.6*
Cc1noc(C)c1S(=O)(=O)Nc1cccc2c1O[C@H](CN(C)Cc1ccc(C(=O)Nc3ccccc3N)cc1)[C@H](C)CN([C@@H](C)CO)C2=O | -2.2 | 0.31 | · | 8.8 | 137.2*
C[C@@H]1CN([C@H](C)CO)C(=O)c2cc(NS(=O)(=O)c3cn(C)cn3)ccc2O[C@H]1CN(C)C | 1.4 | 0.0864 | -2.7 | 1.1 | 36.9
Cc1c(Cl)cccc1NC(=O)Cn1cnc2sc(C(=O)Nc3ccccc3)c(C)c2c1=O | 1.3 | · | · | 29.8 | 10.3
C[C@]12C[C@H](O)C3C(CC[C@@H]4C[C@H](O)CC[C@]34C)C1CC[C@@H]2C(=O)CO (some centres undefined) | 1.6 | 0.565 | -14.9 | -7.3 | -2.9
C[C@@H]1CN([C@H](C)CO)C(=O)Cc2cc(NC(=O)Nc3ccccc3)ccc2O[C@H]1CN(C)CC1CCCCC1 | 2.0 | 0.0626 | -26.5 | -7.5 | ?
CC(C)NC(=O)Nc1ccc2c(c1)CC(=O)N([C@@H](C)CO)C[C@H](C)[C@H](CN(C)Cc1ccc(Oc3ccccc3)cc1)O2 | · | -0.0682 | ? | -24.6 | 4.1
C[C@@H]1CN([C@H](C)CO)C(=O)c2cccc(NC(=O)Nc3ccc4c(c3)OCO4)c2O[C@H]1CN(C)Cc1ccc(Cl)c(Cl)c1 | -3.6 | 0.0738 | -3.7 | 12.2 | 87.1*

Assay outcomes deposited in PubChem by Broad Institute.
